High-throughput results from PubChem BioAssay.
A selection: hits, their analogues and other compounds. The true share with any hit is near 3.2%.
USP2a inhib = qHTS Assay for Inhibitors of Ubiquitin-specific Protease USP2a. Potency, µM (top dose mostly 38.3 µM), actives largely listed as inhibitors. USP2a enzymatic assay, qHTS inhibition. 60,000 compounds, 0.1% hits. Ubiquitin carboxyl-terminal hydrolase 2 (Homo sapiens), O75604; further: nearly all actives have a fitted effect of over 60% in size
Target sequence (O75604 whole entry, looked up): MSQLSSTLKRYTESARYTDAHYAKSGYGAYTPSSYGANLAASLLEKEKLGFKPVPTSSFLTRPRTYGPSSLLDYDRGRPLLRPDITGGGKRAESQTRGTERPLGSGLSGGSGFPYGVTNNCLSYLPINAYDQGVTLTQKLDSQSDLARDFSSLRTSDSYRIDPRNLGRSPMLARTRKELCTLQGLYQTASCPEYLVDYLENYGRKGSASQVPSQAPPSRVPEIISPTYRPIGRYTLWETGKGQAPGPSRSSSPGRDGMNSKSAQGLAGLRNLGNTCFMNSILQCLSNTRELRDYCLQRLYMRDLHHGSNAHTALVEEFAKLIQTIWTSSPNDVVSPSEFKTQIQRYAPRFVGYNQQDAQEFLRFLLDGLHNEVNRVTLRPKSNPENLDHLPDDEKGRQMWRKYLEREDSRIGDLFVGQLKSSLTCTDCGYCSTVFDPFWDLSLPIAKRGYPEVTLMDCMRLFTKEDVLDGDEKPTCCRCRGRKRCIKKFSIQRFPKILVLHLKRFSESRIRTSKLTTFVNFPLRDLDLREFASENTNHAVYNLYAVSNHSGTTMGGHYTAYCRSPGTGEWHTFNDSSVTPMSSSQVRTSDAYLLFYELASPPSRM
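USP2 core (20nM final) preincubated 30 min RT with compound, then Ub-PLA2 20nM and NBD C6-HPC 20uM final added; buffer 20mM Tris-HCl pH 8.0, 2mM CaCl2. Fluorescence Ex 460/Em 535 read at 0 and 2.5 h; normalized to NEM.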
15-hLO inh = qHTS Assay for Inhibitors of 15-hLO (15-human lipoxygenase); purified 15hLO-1, xylenol orange hydroperoxide absorbance; Potency, µM (top dose mostly 57.1 µM), actives largely listed as inhibitors; 74,000 compounds, 1.4% hits; further: nearly all actives have a fitted effect of over 55% in size
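Readout: Fe(III)-xylenol orange absorbance, 573-to-405 nm ratio as reaction progress. Enzyme 40 nM purified human 15hLO-1, substrate 50 uM arachidonic acid, 6 min RT after 15 min compound preincubation; Hepes pH 7.5 buffer with Triton X-100.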
Tau fil binding = qHTS Assay for Tau Filament Binding; recombinant tau filaments, thioflavin S fluorescence, 15 h; filaments grown with octadecylsulfate alongside compound; Potency, µM (highest dose often 57.1 µM); 71,000 compounds, 2% hits;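 further: actives lower thioflavin S fluorescence by blocking filaments or displacing dye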
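Tau 2 uM in ThS buffer dispensed; compound added; 60 uM ODS added (finals 1 uM tau, 30 uM ODS); 15 h 37 C; fluor ex450/em510.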
Hsp90 Hop PPI = qHTS Assay for Disrupters of an Hsp90 Co-Chaperone Interaction; Hsp90 C-terminal peptide / TPR2A (Hop) interaction, human; AlphaScreen TPR2A-His6 binding biotin-Hsp90 C-terminal peptide; Potency, µM (doses to about 57 µM); 71,000 compounds, 0.44% hits; AID 595, 2007; active means well fitted curve in either direction with a large enough effect; inconclusive means small, poorly fitted or top-dose-only effect, or another doubt
Hits are given with their value; ! = repeats disagree; [ ] = remark or other dose. Unless noted, the call rests on the fitted dose curve; in most records, active means well fitted curve in the direction sought with a large enough effect; inconclusive means small, poorly fitted or top-dose-only effect, or another doubt; inactive means no such curve, though single readings can be large; an effect the other way counts as inactive or inconclusive.

O=C(C[N+]12CN3CN(CN(C3)C1)C2)c1ccc(-c2ccccc2)cc1 was read as 15-hLO inh inactive[11.4 µM], Tau fil binding 3.2µM and Hsp90 Hop PPI inactive[11 µM].
For Cc1c(C)n(CC(O)CN2CCCCCC2)c2ccccc12 (configuration not stated) the results were USP2a inhib inactive, 15-hLO inh inconclusive, Tau fil binding 13µM and Hsp90 Hop PPI inactive.
O=C(N1CCOCC1)N1CCN(Cc2ccccc2)CC1 was read as USP2a inhib inactive, 15-hLO inh inactive, Tau fil binding inactive and Hsp90 Hop PPI inactive.
Screening O=C(Nc1ccc(N2CCN(C(=O)c3ccc(Cl)cc3)CC2)cc1)c1cccnc1 returned USP2a inhib inactive, 15-hLO inh inactive, Tau fil binding 10µM and Hsp90 Hop PPI inactive.
Screening COC(=O)C/C=C\[C@H](C)[C@H](CO)NS(=O)(=O)c1ccc(C)cc1 returned 15-hLO inh inactive[11.4 µM].
For CCc1ccc(CNc2ccc(N3CCN(C(C)=O)CC3)cc2)cc1 the results were USP2a inhib inactive, 15-hLO inh 16µM, Tau fil binding 13µM and Hsp90 Hop PPI inconclusive.
For COC(=O)[C@@]1(Cc2ccc(F)cc2)[C@H]2c3cc(C(=O)N4CCCC4)n(CCCNc4ncc(C(F)(F)F)cc4Cl)c3C[C@H]2CN1C(=O)c1ccccc1 the results were Tau fil binding inactive and Hsp90 Hop PPI inactive.
For N[C@@H](Cc1cc(-c2ccc(Cl)cc2Cl)cc(CP(=O)(O)O)c1O)C(=O)O the results were 15-hLO inh 13µM, Tau fil binding 40µM and Hsp90 Hop PPI inactive.
Screening NC/C(=N\O)c1ccc(Cl)cc1Cl returned USP2a inhib inactive, 15-hLO inh inconclusive, Tau fil binding inactive and Hsp90 Hop PPI inactive.
N[C@@H](C(=O)O)[C@H](CC(=O)O)c1ccc(Cl)cc1 was read as 15-hLO inh inactive, Tau fil binding inconclusive and Hsp90 Hop PPI inactive.
For O=C(O)CCC(=O)c1ccc(-c2ccccc2)cc1 the results were USP2a inhib inactive, 15-hLO inh inactive, Tau fil binding inactive and Hsp90 Hop PPI inactive.
Screening COc1ccccc1CNC(=O)CCCN1C(=O)COc2ccc(C)cc21 returned USP2a inhib inactive, 15-hLO inh inactive, Tau fil binding inactive and Hsp90 Hop PPI inactive.
Screening Cc1cc(C(=O)CSc2nnc(-c3ccco3)o2)c(C)n1Cc1ccco1 returned USP2a inhib inactive, 15-hLO inh 25µM, Tau fil binding inactive and Hsp90 Hop PPI inactive.
For Nc1nc2ncc(=O)[nH]c2c(=O)[nH]1 the results were USP2a inhib inactive and 15-hLO inh inactive.
`Nc1nnc(SCc2ccc(F)cc2Cl)s1` gave USP2a inhib inactive, 15-hLO inh inconclusive, Tau fil binding 20µM and Hsp90 Hop PPI inactive.
For Cc1ccc2[nH]c(=O)c(-c3nc4cc(C)ccn4c3NCc3ccco3)cc2c1 the results were 15-hLO inh inactive, Tau fil binding 16µM and Hsp90 Hop PPI inactive.
`CSc1ccc2c(c1)N(CCCN(C)C)c1ccccc1S2` gave 15-hLO inh inactive[11.4 µM], Tau fil binding 3.2µM and Hsp90 Hop PPI inactive[11 µM].
COc1ccc(-c2cc(C(F)(F)F)nc(N3CCCCC3)n2)cc1OC was read as USP2a inhib inconclusive, 15-hLO inh inconclusive, Tau fil binding inactive and Hsp90 Hop PPI 25µM.
Cc1cccc(Nc2n[nH]c(=S)s2)c1C was read as USP2a inhib inactive, 15-hLO inh 10µM, Tau fil binding inactive and Hsp90 Hop PPI inactive.
For Nc1nc(-c2cc(-c3cccc4ccccc34)nc(N)n2)cc(-c2cccc3ccccc23)n1 the results were 15-hLO inh inactive[11.4 µM], Tau fil binding inactive[11.4 µM] and Hsp90 Hop PPI inactive[11 µM].
`CCOC(=O)N1CCN(C(=O)Nc2ccc(Cl)cc2)CC1` gave USP2a inhib inactive, 15-hLO inh inactive, Tau fil binding inactive and Hsp90 Hop PPI inactive.
`Nc1nc2c(ncn2C2CC(O)C(CO)O2)c(=O)[nH]1` (configuration not stated) gave USP2a inhib inactive and 15-hLO inh inactive.
